Assay results from the antibiotic and cytotoxicity screens of Wong et al. (2023).
Hit rate of the full screen: of about 39,000 compounds, about 3,300 (8.5%) were called active. The entries come from a sample that favours actives as a whole.

System: HepG2
Assay: cytotoxicity call (relative viability < 0.9)
Conditions: 10 µM

Row | SMILES | cytotoxicity call
1 | Cc1ccc(S(=O)(=O)N(C)C[C@H]2Oc3c(NC(=O)NC(C)C)cccc3C(=O)N([C@@H](C)CO)C[C@@H]2C)cc1 | inactive
2 | CCOC(=O)C(=O)c1csc(NC=O)n1 | inactive
3 | C[C@H](CO)N1C[C@H](C)[C@@H](CN(C)Cc2ccc(C(F)(F)F)cc2)OCCCC[C@H](C)Oc2ccc(NS(=O)(=O)c3ccc(Cl)cc3)cc2C1=O | inactive
4 | COc1ccc(NC(=O)N(C)C[C@H]2Oc3ccc(NC(=O)Nc4ccc(C(F)(F)F)cc4)cc3CC(=O)N([C@@H](C)CO)C[C@@H]2C)cc1 | inactive
5 | C[C@@H]1CN([C@H](C)CO)C(=O)c2c(c3ccccc3n2C)-c2ccccc2CO[C@@H]1CN(C)C(=O)Nc1cccc(C(F)(F)F)c1 | active
6 | CO[C@H](CN(C)C(=O)C1CCOCC1)[C@@H](C)CN(C(=O)Nc1ccc(C(F)(F)F)cc1)[C@H](C)CO | inactive
7 | C[C@@H]1CN([C@@H](C)CO)C(=O)c2cccc(NS(=O)(=O)c3cn(C)cn3)c2O[C@@H]1CN(C)S(=O)(=O)c1ccc(F)cc1 | inactive
8 | CC(C)NC(=O)Nc1ccc2c(c1)CC(=O)N([C@@H](C)CO)C[C@@H](C)[C@H](CN(C)C(=O)Nc1ccc3c(c1)OCO3)O2 | inactive
9 | C[C@@H]1CCCCO[C@H](CN(C)C(=O)Nc2cccc3ccccc23)[C@@H](C)CN([C@H](C)CO)C(=O)c2cc(NS(=O)(=O)c3ccc(F)cc3)ccc2O1 | active
10 | CC(=O)Oc1cc(OC(C)=O)c2c(c1)O[C@H](c1ccc(OC(C)=O)c(OC(C)=O)c1)[C@H](OC(C)=O)C2 | inactive
11 | C[C@@H]1CCCCO[C@H](CN(C)C(=O)NC2CCCCC2)[C@@H](C)CN([C@H](C)CO)C(=O)c2cc(NC(=O)Nc3ccc(F)cc3)ccc2O1 | inactive
12 | C[C@@H]1CN([C@@H](C)CO)C(=O)Cc2cc(NC(=O)C3CC3)ccc2O[C@@H]1CN(C)S(=O)(=O)c1ccccc1 | inactive
13 | N[C@@H]1CC[C@@H](CCn2cc(-c3ccccn3)nn2)O[C@H]1CO | inactive
14 | C[C@@H]1CN([C@@H](C)CO)C(=O)Cc2cc(NC(=O)Nc3ccc4c(c3)OCO4)ccc2O[C@H]1CN(C)C(=O)Nc1ccc(C(F)(F)F)cc1 | inactive
15 | NCC[C@@H]1CC[C@@H](NC(=O)C2CC2)[C@H](CO)O1 | inactive
16 | C[C@@H]1CCCCO[C@@H](CN(C)Cc2ccc3c(c2)OCO3)[C@@H](C)CN([C@@H](C)CO)C(=O)c2cc(NC(=O)c3ccccc3)ccc2O1 | inactive
17 | COc1ccc(S(=O)(=O)N(C)C[C@H]2Oc3ccc(NC(=O)NC(C)C)cc3CC(=O)N([C@@H](C)CO)C[C@H]2C)cc1 | inactive
18 | CCOc1ccccc1C(N)=O | inactive
19 | O=C(O)Cn1nnnc1-c1ccc(F)cc1 | inactive
20 | C[C@@H]1CN([C@@H](C)CO)C(=O)c2cc(NC(=O)NC3CCCCC3)ccc2O[C@@H](C)CCCCO[C@H]1CN(C)CC1CCCCC1 | active
21 | Cc1ccccc1OCC(O)CO (stereo unspecified) | active
22 | O=C(C[C@@H]1C[C@@H]2c3cc(NC(=O)Nc4ccc(C(F)(F)F)cc4)ccc3O[C@@H]2[C@H](CO)O1)NC1CCCCC1 | active

Row | SMILES | cytotoxicity call
23 | C[C@H]1CN([C@@H](C)CO)C(=O)c2cc(NS(=O)(=O)c3cn(C)cn3)ccc2O[C@@H]1CN(C)CC1CC1 | inactive
24 | C[C@H](CO)N1C[C@H](C)[C@@H](CN(C)CC2CCCCC2)Oc2ccc(NC(=O)Nc3cccc4ccccc34)cc2CC1=O | inactive
25 | C[C@H](CO)N1C[C@H](C)[C@@H](CN(C)C(=O)Nc2ccc3c(c2)OCO3)Oc2ncc(-c3cncnc3)cc2C1=O | active
26 | C[C@@H]1CN([C@@H](C)CO)C(=O)Cc2cc(NC(=O)c3ccncc3)ccc2O[C@@H]1CN(C)S(=O)(=O)c1cn(C)cn1 | inactive
27 | CC(=O)O[C@H]1[C@H](Oc2cc(O)cc(O)c2C(=O)c2cc(O)cc(O)c2)O[C@H](CO)[C@@H](OC(=O)c2ccccc2)[C@@H]1O | inactive
28 | C[C@@H]1CN([C@H](C)CO)S(=O)(=O)c2ccc(C#Cc3ccncc3)cc2O[C@@H]1CN(C)S(=O)(=O)c1ccc(F)cc1 | active
29 | C[C@@H]1CCCCO[C@H](CN(C)Cc2ccc(C(F)(F)F)cc2)[C@@H](C)CN([C@H](C)CO)C(=O)c2cc(NS(=O)(=O)c3cn(C)cn3)ccc2O1 | inactive
30 | O=C(CCCCCC(=O)N/N=C/[C@H](O)[C@H](O)[C@@H](O)[C@@H](O)CO)NO | inactive
31 | COc1ccc(NC(=O)N(C)C[C@@H]2OCCCC[C@H](C)Oc3ccc(NC(=O)Nc4ccccc4)cc3C(=O)N([C@@H](C)CO)C[C@@H]2C)cc1 | inactive
32 | C[C@H](CO)N1C[C@H](C)[C@@H](CN(C)Cc2ccc(C(=O)O)cc2)Oc2c(NC(=O)Nc3ccc(C(F)(F)F)cc3)cccc2C1=O | inactive
33 | COc1ccc([Si](C)(C)[C@@H]2[C@@H](CC(=O)N(CCO)Cc3ccccc3)O[C@]3(C(=O)N(C)c4c(Br)cc(C)cc43)[C@H]2C)cc1 | inactive
34 | Cc1noc(C)c1NC(=O)Nc1ccc2c(c1)C(=O)N([C@@H](C)CO)C[C@@H](C)[C@H](CN(C)Cc1ccc(Cl)c(Cl)c1)O2 | inactive
35 | C[C@@H]1CN([C@H](C)CO)C(=O)c2ccccc2-c2ccccc2CO[C@@H]1CN(C)S(=O)(=O)c1ccc(C(F)(F)F)cc1 | inactive
36 | C[C@@H]1CN([C@@H](C)CO)C(=O)c2cc(NC(=O)CCCN(C)C)ccc2O[C@@H]1CN(C)Cc1ccccc1 | inactive
37 | C[C@H](CO)N1C[C@H](C)[C@@H](CN(C)Cc2ccccc2)OCCCC[C@H](C)Oc2ccc(NC(=O)Nc3ccc(C(F)(F)F)cc3)cc2C1=O | active
38 | CCCN(C)C[C@@H]1Oc2cc(C#Cc3cccc(OC)c3)ccc2S(=O)(=O)N([C@H](C)CO)C[C@@H]1C | inactive
39 | C=CCN1C(=O)[C@@]2(O[C@@H](CCO)[C@H]([Si](C)(C)c3ccc(OC)cc3)[C@H]2C)c2cc(NC(=O)[C@H](C)O)ccc21 | inactive
40 | C[C@@H]1CN([C@H](C)CO)C(=O)Cc2cc(NC(=O)CCCN(C)C)ccc2O[C@@H]1CN(C)Cc1ccc(Oc2ccccc2)cc1 | active
41 | COCC(=O)N1CC[C@]2(CC1)CN(Cc1ccc3c(c1)OCO3)[C@@H](CO)c1c2c2ccc(cc2n1C)OC | inactive
42 | Cc1ccc(S(=O)(=O)N(C)C[C@H]2OCCCC[C@H](C)Oc3ccc(NC(=O)Nc4cccc5ccccc45)cc3C(=O)N([C@@H](C)CO)C[C@@H]2C)cc1 | inactive
43 | C[C@H]1CN([C@@H](C)CO)C(=O)c2cccc(NC(=O)c3nc4ccccc4s3)c2O[C@@H]1CN(C)C(=O)Nc1cccc2ccccc12 | inactive
44 | Cc1ccccc1S(=O)(=O)N1C[C@@H](O)COC[C@H]2O[C@@H](CC(=O)N3CCC(Cc4ccccc4)CC3)CC[C@@H]21 | inactive

Row | SMILES | cytotoxicity call
45 | N=C(N)N/N=C1\CCc2c(C(=N)N)cccc21 | inactive
46 | C[C@@H]1CN([C@@H](C)CO)S(=O)(=O)c2ccc(C#Cc3ccncc3)cc2O[C@@H]1CN(C)C(=O)C1CCCCC1 | active
47 | COc1ccc(-c2cnc3c(c2)C(=O)N([C@H](C)CO)C[C@H](C)[C@@H](CN(C)C(=O)Cc2ccccn2)O3)cc1 | inactive
48 | C[C@@H]1CN([C@H](C)CO)C(=O)Cc2cc(NC(=O)Nc3ccc(F)cc3)ccc2O[C@H]1CN(C)Cc1ccc(Cl)c(Cl)c1 | inactive
49 | C[C@@H]1CN([C@H](C)CO)C(=O)c2cccc(NS(=O)(=O)c3ccc(Cl)cc3)c2O[C@H]1CN(C)Cc1ccc(Cl)c(Cl)c1 | inactive
50 | C[C@H]1CN([C@@H](C)CO)C(=O)CCCn2cc(nn2)CO[C@H]1CN(C)Cc1ccc(C(=O)Nc2ccccc2N)cc1 | inactive
51 | COCC#Cc1cnc2c(c1)C(=O)N([C@H](C)CO)C[C@@H](C)[C@@H](CN(C)C(=O)CN1CCOCC1)O2 | inactive
52 | C[C@@H]1CN([C@@H](C)CO)C(=O)c2cccc(NC(=O)Nc3ccc(C(F)(F)F)cc3)c2O[C@@H]1CN(C)C(=O)NC1CCCCC1 | inactive
53 | C[C@@H]1CN([C@@H](C)CO)C(=O)c2cc(NC(=O)Cc3cn(C)c4ccccc34)ccc2O[C@H]1CN(C)Cc1ccc(-c2ccccc2)cc1 | inactive
54 | O=C(CN1CCOCC1)NCC[C@@H]1CC[C@@H](NS(=O)(=O)c2ccc(F)cc2)[C@@H](CO)O1 | inactive
55 | C[C@@H]1CN([C@H](C)CO)C(=O)c2cccc(NC(=O)c3cnccn3)c2O[C@H]1CN(C)S(C)(=O)=O | inactive
56 | Cc1noc(C)c1NC(=O)Nc1ccc2c(c1)CC(=O)N([C@@H](C)CO)C[C@H](C)[C@H](CN(C)Cc1ccc(C(F)(F)F)cc1)O2 | inactive
57 | COc1ccc(C2=C(NC(=O)c3ccc(OC)cc3-c3cccc(OC)c3)C(=O)c3ccccc3C2=O)cc1 | active
58 | CO[C@H]1CN(C)C(=O)c2ccc(NS(=O)(=O)c3cn(C)cn3)cc2OC[C@@H](C)N(Cc2cccc(F)c2)C[C@H]1C | inactive
59 | C[C@H]1CN([C@@H](C)CO)C(=O)Cc2cc(NC(=O)Cc3ccccc3)ccc2O[C@H]1CN(C)S(=O)(=O)c1cccs1 | inactive
60 | CCc1ccc(Nc2c3c(nc4ccccc24)CCCC3)cc1 | active
61 | COc1ccc2c3c([nH]c2c1)[C@@H](CO)N(C[C@]13CCN(CC1)C(=O)CN(C)C)S(=O)(=O)C | inactive
62 | C[C@H](CO)N1C[C@H](C)[C@@H](CN(C)Cc2ccc(-c3ccccc3)cc2)Oc2ccc(NC(=O)Cc3cn(C)c4ccccc34)cc2C1=O | inactive
63 | Cc1noc(C)c1NC(=O)N(C)C[C@@H]1OCCCC[C@@H](C)Oc2ccc(NC(=O)NC3CCCCC3)cc2C(=O)N([C@H](C)CO)C[C@@H]1C | inactive
64 | CSc1c(-c2ccc(Cl)cc2)[nH]c2ccccc12 | active
65 | CSCC[C@H]1NC(=O)NC1=O | inactive
66 | O=C(N/N=C/[C@H](O)[C@@H](O)[C@H](O)[C@H](O)CO)c1ccccn1 | inactive
